Assay results published in ChEMBL document CHEMBL1157539, “Thousands of chemical starting points for antimalarial lead identification” (Nature, 2010).

Columns and labels:
Type in all cases: functional
Plasmodium falciparum [1] = test: GSK_TCMDC: Inhibition of Plasmodium falciparum 3D7 in whole red blood cells, using parasite LDH activity as an index of growth. Test compounds present at 2uM
Plasmodium falciparum [2] = test: GSK_TCMDC: Inhibition of Plasmodium falciparum Dd2 in whole red blood cells, using parasite LDH activity as an index of growth. Test compounds present at 2uM
HepG2 = test: GSK_TCMDC: Percent inhibition of human HepG2 cell line. Test compounds present at 10uM.

Compound	Inhibition (Plasmodium falciparum [1]) [%]	Inhibition (Plasmodium falciparum [2]) [%]	Inhibition (HepG2) [%]
COc1ccc(Nc2ncc3c(-c4cccc(NC(=O)Cc5cccc(F)c5)c4)c[nH]c3n2)cc1OC	100	68	24
Clc1ccccc1/C=C/c1cncnc1Nc1ccc2[nH]c(Cc3ccccc3)nc2c1	96	26	4
CCc1ccc(S(=O)(=O)Nc2ccc(CCN(C)C3CCN(C)CC3)cc2)cc1	86	9	25
CC(C)(C)[C@@H](Nc1ccc(C#N)c2ccccc12)C(=O)NC1(Cc2ccc(O)cc2)CCCC1	90	74	14
CN(C)CCNc1cc(-c2ccc3ccccc3c2)nc2ccccc12	100	58	24
CN(Cc1ccc(C#N)cc1)C1CCN(c2cc(NC(=O)c3ccc(F)cc3)ccn2)CC1.O=C(O)C(F)(F)F	86	10	24
CN(Cc1cccc(F)c1)C1CCCN(c2cc(NC(=O)c3ccccc3)ccn2)C1.O=C(O)C(F)(F)F (stereo not given)	93	50	3
Cc1cccc2nc(-c3ccc(-c4ccc(CN5CCC(C(N)=O)CC5)cc4)s3)[nH]c12.O=C(O)C(F)(F)F	97	51	4
Cc1cc(N[C@@H](Cc2ccccc2)C(=O)NCc2cccc(F)c2)nc(NCCc2cccnc2)n1.O=C(O)C(F)(F)F	92	40	18
Cc1c(C)n(C2CCCC2)c2ncnc(OC3CCN(CC(=O)NCC4CC4)CC3)c12	89	89	20
